# In PubChem BioAssay (EPA / NIEHS):
# Activity calls are given as the source filed them. Rule for the calls: active = hit-call score of the fitted dose curve at least 0.9, where 1 is the maximum; inactive = score below 0.9.
# Assays:
# [1] = read-out: Interleukin-8 (IL8), CXCL8 (gene 3576); test: BSK_KF3CT_IL8: BioMAP Diversity Plus: KF3CT Assay for Interleukin-8 (IL8) Biomarker Activity (AID 2284254); conditions: primary human keratinocytes with fibroblasts
# Method in brief: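 ELISA detection of IL-8 from a human skin co-culture, keratinocytes with foreskin fibroblasts, at 24 h following chemical exposure, with gain of signal scored against DMSO controls.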
# [2] = read-out: Macrophage Inflammatory Protein-1 Alpha (MIP1a), CCL3 (gene 6348); test: BSK_IMphg_MIP1a: BioMAP Diversity Plus: IMphg Assay for Macrophage Inflammatory Protein-1 Alpha (MIP1a) Biomarker Activity (AID 2284255); conditions: primary human endothelial cells with macrophages
# Method in brief: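 MIP-1a protein levels were quantified by ELISA after 24 h treatment of human endothelial cell–macrophage co-cultures, compared with DMSO. Parallel cultures were fixed with TCA and stained with 0.1% SRB to gauge overt cytotoxicity.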
# [3] = read-out: Plasminogen activator inhibitor-1 (PAI1), SERPINE1 (gene 5054); test: BSK_MyoF_PAI1: BioMAP Diversity Plus: MyoF Assay for Plasminogen activator inhibitor-1 (PAI1) Biomarker Activity (AID 2284256); conditions: primary human lung fibroblasts
# Method in brief: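 Activity reflects increased PAI-1, determined by ELISA and compared with DMSO, in human lung fibroblasts treated for 24 h.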
# CD69, CD69 (gene 969) = test: BSK_IMphg_CD69: BioMAP Diversity Plus: IMphg Assay for CD69 Biomarker Activity (AID 2284257); conditions: primary human endothelial cells with macrophages
# Method in brief: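 Readout is ELISA for CD69 in primary human venular endothelial cell/macrophage co-culture, taken at 24 h post-dosing. SRB staining of parallel cultures gauged overt cytotoxicity; signal increase versus DMSO defined activity.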
# [4] = read-out: Eotaxin 3, CCL26 (gene 10344); test: BSK_BF4T_Eotaxin3: BioMAP Diversity Plus: BF4T Assay for Eotaxin 3 Biomarker Activity (AID 2284258); conditions: primary human bronchial epithelial cells with fibroblasts
# Method in brief: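 ELISA measurement of Eotaxin-3 after 24 h chemical exposure in a bronchial epithelial/dermal fibroblast co-culture, with DMSO as baseline. Parallel SRB staining (0.1% SRB after 10% TCA fixation, 560 nm) flagged overt cytotoxicity.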
# [5] = read-out: Monocyte Chemoattractant Protein-1 (MCP1), CCL2 (gene 6347); test: BSK_BF4T_MCP1: BioMAP Diversity Plus: BF4T Assay for Monocyte Chemoattractant Protein-1 (MCP1) Biomarker Activity (AID 2284259); conditions: primary human bronchial epithelial cells with fibroblasts
# Method in brief: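 MCP-1 ELISA readout taken 24 h after dosing in the BF4T system (bronchial epithelial cells plus dermal fibroblasts). Parallel SRB total-protein staining flagged cytotoxicity; DMSO served as baseline, positive fitting direction.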
# [6] = read-out: Interleukin-8 (IL8), CXCL8 (gene 3576); test: BSK_MyoF_IL8: BioMAP Diversity Plus: MyoF Assay for Interleukin-8 (IL8) Biomarker Activity (AID 2284261); conditions: primary human lung fibroblasts
# Method in brief: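 In this multiplexed primary-cell system, fibroblasts from human lung are treated with chemicals, and IL-8 is detected by ELISA at 24 h, with DMSO serving as the negative reference.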
# CD90, THY1 (gene 7070) = test: BSK_BF4T_CD90: BioMAP Diversity Plus: BF4T Assay for CD90 Biomarker Activity (AID 2284262); conditions: primary human bronchial epithelial cells with fibroblasts
# Method in brief: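 CD90 levels by ELISA after 24 h treatment of human bronchial epithelial cell/dermal fibroblast cultures, analysed versus DMSO. Overt cytotoxicity checked in parallel cultures by sulforhodamine B staining.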
# [7] = read-out: Interleukin-8 (IL8), CXCL8 (gene 3576); test: BSK_BF4T_IL8: BioMAP Diversity Plus: BF4T Assay for Interleukin-8 (IL8) Biomarker Activity (AID 2284263); conditions: primary human bronchial epithelial cells with fibroblasts
# Method in brief: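 Human bronchial epithelial cells with dermal fibroblasts co-culture; IL-8 measured by ELISA 24 hours after dosing, fitted vs DMSO. Cytotoxicity tracked in parallel cultures by SRB total-protein staining.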
# [8] = read-out: Interleukin-1 alpha (IL1a), IL1A (gene 3552); test: BSK_BF4T_IL1a: BioMAP Diversity Plus: BF4T Assay for Interleukin-1 alpha (IL1a) Biomarker Activity (AID 2284264); conditions: primary human bronchial epithelial cells with fibroblasts
# Method in brief: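 ELISA read-out of IL-1α from bronchial epithelial cell/dermal fibroblast co-cultures 24 h after compound addition. Increases scored against DMSO negative control. Cytotoxicity monitored by sulforhodamine B staining of parallel cultures.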
# Decorin, DCN (gene 1634) = test: BSK_MyoF_Decorin: BioMAP Diversity Plus: MyoF Assay for Decorin Biomarker Activity (AID 2284265); conditions: primary human lung fibroblasts
# Method in brief: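 Lung fibroblast cultures, 24 h chemical exposure. Decorin by ELISA, positive fitting direction, DMSO baseline.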
# KRT18 (gene 3875) = test: BSK_BF4T_Keratin818: BioMAP Diversity Plus: BF4T Assay for Keratin 818 Biomarker Activity (AID 2284266); conditions: primary human bronchial epithelial cells with fibroblasts
# Method in brief: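 Keratin 8/18 levels quantified by ELISA after 24 h chemical treatment of bronchial epithelial cell/dermal fibroblast co-cultures, fitted in positive direction relative to DMSO. Parallel SRB staining tracks overt cytotoxicity.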
# [9] = BSK_MyoF_SRB: Viability Assessment in the BioMAP Diversity Plus: MyoF Assay (AID 2284267); conditions: primary human lung fibroblasts;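 note: total protein by SRB absorbance in parallel cultures as cytotoxicity measure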
# Method in brief: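 Lung fibroblast cultures, 24 h post-dose; fix 10% TCA, stain 0.1% SRB, read 560 nm. Signal = total protein as cytotoxicity measure; fitted relative to DMSO negative control.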
# [10] = read-out: Matrix Metallopeptidase 1 (MMP1), MMP1 (gene 4312); test: BSK_MyoF_MMP1: BioMAP Diversity Plus: MyoF Assay for Matrix Metallopeptidase 1 (MMP1) Biomarker Activity (AID 2284268); conditions: primary human lung fibroblasts
# Method in brief: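 MMP1 measured by ELISA 24 h after dosing primary human lung fibroblasts; cytotoxicity checked in parallel cultures by sulforhodamine B total-protein staining read at 560 nm.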
# [11] = read-out: TIMP metallopeptidase inhibitor 1 (TIMP1), TIMP1 (gene 7076); test: BSK_MyoF_TIMP1: BioMAP Diversity Plus: MyoF Assay for TIMP metallopeptidase inhibitor 1 (TIMP1) Biomarker Activity (AID 2284269); conditions: primary human lung fibroblasts
# Method in brief: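 Primary human lung fibroblasts, MyoF multiplex system; chemical exposure 24 h; TIMP-1 by ELISA; positive fitting direction vs DMSO control.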
# [12] = read-out: Matrix Metallopeptidase 1 (MMP1), MMP1 (gene 4312); test: BSK_BF4T_MMP1: BioMAP Diversity Plus: BF4T Assay for Matrix Metallopeptidase 1 (MMP1) Biomarker Activity (AID 2284270); conditions: primary human bronchial epithelial cells with fibroblasts
# Method in brief: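 MMP-1 quantified by ELISA in primary human bronchial epithelial/dermal fibroblast co-cultures, 24 hours post-dosing, with DMSO as baseline; parallel sulforhodamine B staining (560 nm) tracks overt cytotoxicity.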
# [13] = read-out: Matrix Metallopeptidase 3 (MMP3), MMP3 (gene 4314); test: BSK_BF4T_MMP3: BioMAP Diversity Plus: BF4T Assay for Matrix Metallopeptidase 3 (MMP3) Biomarker Activity (AID 2284271); conditions: primary human bronchial epithelial cells with fibroblasts
# Method in brief: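 MMP-3 level read by ELISA after 24 h chemical exposure of bronchial epithelial cell/dermal fibroblast co-cultures, fitted upward relative to DMSO. Parallel cultures stained with 0.1% SRB after TCA fixation gauge overt cytotoxicity.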
# [14] = read-out: Tissue plasminogen activator (tPA), PLAT (gene 5327); test: BSK_BF4T_tPA: BioMAP Diversity Plus: BF4T Assay for Tissue plasminogen activator (tPA) Biomarker Activity (AID 2284272); conditions: primary human bronchial epithelial cells with fibroblasts
# Method in brief: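 tPA level quantified by ELISA at 24 h post-treatment in bronchial epithelial/dermal fibroblast co-cultures, gain of signal scored against DMSO baseline. Parallel cultures stained with 0.1% SRB (560 nm) to flag overt cytotoxicity.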
# [15] = read-out: Plasminogen Activator Inhibitor-1 (PAI1), SERPINE1 (gene 5054); test: BSK_BF4T_PAI1: BioMAP Diversity Plus: BF4T Assay for Plasminogen Activator Inhibitor-1 (PAI1) Biomarker Activity (AID 2284273); conditions: primary human bronchial epithelial cells with fibroblasts
# Method in brief: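 PAI-1 levels quantified by ELISA 24 h post-dosing in bronchial epithelial cell plus dermal fibroblast cultures. Signal gain referenced to DMSO baseline. Sulforhodamine B total-protein staining of parallel wells checked cytotoxicity.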
structure (smiles),measurement,setting,value
C=C(C)C(=O)OCC(F)(F)C(F)(F)C(F)(F)F,outcome,[1],inactive
same,outcome,[2],inactive
same,outcome,[3],inactive
same,outcome,"CD69, CD69 (gene 969)",inactive
same,outcome,[4],inactive
same,outcome,[5],inactive
same,outcome,[6],inactive
same,outcome,"CD90, THY1 (gene 7070)",inactive
same,outcome,[7],inactive
same,outcome,[8],inactive
same,outcome,"Decorin, DCN (gene 1634)",inactive
same,outcome,KRT18 (gene 3875),inactive
same,outcome,[9],inactive
same,outcome,[10],inactive
same,outcome,[11],inactive
same,outcome,[12],inactive
same,outcome,[13],inactive
same,outcome,[14],inactive
same,outcome,[15],inactive
C#C[C@]1(O)CC[C@H]2[C@@H]3CCc4cc(OC)ccc4[C@H]3CC[C@@]21C,outcome,[3],inactive
same,outcome,[6],inactive
same,outcome,"Decorin, DCN (gene 1634)",inactive
same,outcome,[9],inactive
same,AC50,[10],20 µM (active)
same,outcome,[11],inactive
Oc1ccc(Nc2ccccc2)cc1,AC50,[3],7.66 µM (active)
same,AC50,[6],3.97 µM (active)
same,outcome,"Decorin, DCN (gene 1634)",inactive
same,outcome,[9],inactive
same,outcome,[10],inactive
same,outcome,[11],inactive
C=CC/C=C/C/C=C/C/C=C/C,AC50,[3],0.016 µM (active)
same,outcome,[6],inactive
same,outcome,"Decorin, DCN (gene 1634)",inactive
same,outcome,[9],inactive
same,outcome,[10],inactive
same,outcome,[11],inactive
CC(CCl)OP(=O)(OC(C)CCl)OC(C)CCl (stereo not given),outcome,[3],inactive
same,outcome,[6],inactive
same,outcome,"Decorin, DCN (gene 1634)",inactive
same,outcome,[9],inactive
same,outcome,[10],inactive
same,outcome,[11],inactive
OCC(F)(F)C(F)(F)C(F)(F)C(F)(F)C(F)(F)C(F)F,outcome,[1],inactive
same,outcome,[2],inactive
same,outcome,[3],inactive
same,outcome,"CD69, CD69 (gene 969)",inactive
same,outcome,[4],inactive
same,outcome,[5],inactive
same,outcome,[6],inactive
same,outcome,"CD90, THY1 (gene 7070)",inactive
same,outcome,[7],inactive
same,outcome,[8],inactive
same,outcome,"Decorin, DCN (gene 1634)",inactive
same,outcome,KRT18 (gene 3875),inactive
same,outcome,[9],inactive
same,outcome,[10],inactive
same,outcome,[11],inactive
same,outcome,[12],inactive
same,outcome,[13],inactive
same,outcome,[14],inactive
same,outcome,[15],inactive
O=C(O)C(F)(OC(F)(F)C(F)(OC(F)(F)C(F)(OC(F)(F)C(F)(F)C(F)(F)F)C(F)(F)F)C(F)(F)F)C(F)(F)F (stereo not given),outcome,[1],inactive
same,outcome,[2],inactive
same,outcome,[3],inactive
same,outcome,"CD69, CD69 (gene 969)",inactive
same,outcome,[4],inactive
same,outcome,[5],inactive
same,outcome,[6],inactive
same,outcome,"CD90, THY1 (gene 7070)",inactive
same,outcome,[7],inactive
same,outcome,[8],inactive
same,outcome,"Decorin, DCN (gene 1634)",inactive
same,outcome,KRT18 (gene 3875),inactive
same,outcome,[9],inactive
same,outcome,[10],inactive
same,outcome,[11],inactive
same,outcome,[12],inactive
same,outcome,[14],inactive
same,outcome,[15],inactive
